This note sets out measurements from PubChem BioAssay AID588689 (Southern Research Specialized Biocontainment Screening …, 2011).

This test deals with Genome polyprotein (Dengue virus type 2 (strain 16681-PDK53)) (UniProt P29991). Put plainly: flavivirus cap methylation enzyme inhibition – biochemical, confirmation dose response, primary screen (AID 588689). As to conditions: Dengue-2 NS5 methyltransferase capping enzyme assay, at 25 µM, stronger effect = higher value.
Setting [1] is: measured here: pilot screen replicate inhibition.

SMILES strings stand for the structures. Out of some 340,000 compounds screened, about 1,000 (0.29%) were called active. No stated cut-off is given here; in the data, inconclusive means inhibition above about 29% without an active follow-up result; inactive means below that. Only a sample is shown. Potency and affinity values are given separately.

Genome polyprotein (Dengue virus type 2 (strain 16681-PDK53)), sequence (P29991 whole entry, looked up): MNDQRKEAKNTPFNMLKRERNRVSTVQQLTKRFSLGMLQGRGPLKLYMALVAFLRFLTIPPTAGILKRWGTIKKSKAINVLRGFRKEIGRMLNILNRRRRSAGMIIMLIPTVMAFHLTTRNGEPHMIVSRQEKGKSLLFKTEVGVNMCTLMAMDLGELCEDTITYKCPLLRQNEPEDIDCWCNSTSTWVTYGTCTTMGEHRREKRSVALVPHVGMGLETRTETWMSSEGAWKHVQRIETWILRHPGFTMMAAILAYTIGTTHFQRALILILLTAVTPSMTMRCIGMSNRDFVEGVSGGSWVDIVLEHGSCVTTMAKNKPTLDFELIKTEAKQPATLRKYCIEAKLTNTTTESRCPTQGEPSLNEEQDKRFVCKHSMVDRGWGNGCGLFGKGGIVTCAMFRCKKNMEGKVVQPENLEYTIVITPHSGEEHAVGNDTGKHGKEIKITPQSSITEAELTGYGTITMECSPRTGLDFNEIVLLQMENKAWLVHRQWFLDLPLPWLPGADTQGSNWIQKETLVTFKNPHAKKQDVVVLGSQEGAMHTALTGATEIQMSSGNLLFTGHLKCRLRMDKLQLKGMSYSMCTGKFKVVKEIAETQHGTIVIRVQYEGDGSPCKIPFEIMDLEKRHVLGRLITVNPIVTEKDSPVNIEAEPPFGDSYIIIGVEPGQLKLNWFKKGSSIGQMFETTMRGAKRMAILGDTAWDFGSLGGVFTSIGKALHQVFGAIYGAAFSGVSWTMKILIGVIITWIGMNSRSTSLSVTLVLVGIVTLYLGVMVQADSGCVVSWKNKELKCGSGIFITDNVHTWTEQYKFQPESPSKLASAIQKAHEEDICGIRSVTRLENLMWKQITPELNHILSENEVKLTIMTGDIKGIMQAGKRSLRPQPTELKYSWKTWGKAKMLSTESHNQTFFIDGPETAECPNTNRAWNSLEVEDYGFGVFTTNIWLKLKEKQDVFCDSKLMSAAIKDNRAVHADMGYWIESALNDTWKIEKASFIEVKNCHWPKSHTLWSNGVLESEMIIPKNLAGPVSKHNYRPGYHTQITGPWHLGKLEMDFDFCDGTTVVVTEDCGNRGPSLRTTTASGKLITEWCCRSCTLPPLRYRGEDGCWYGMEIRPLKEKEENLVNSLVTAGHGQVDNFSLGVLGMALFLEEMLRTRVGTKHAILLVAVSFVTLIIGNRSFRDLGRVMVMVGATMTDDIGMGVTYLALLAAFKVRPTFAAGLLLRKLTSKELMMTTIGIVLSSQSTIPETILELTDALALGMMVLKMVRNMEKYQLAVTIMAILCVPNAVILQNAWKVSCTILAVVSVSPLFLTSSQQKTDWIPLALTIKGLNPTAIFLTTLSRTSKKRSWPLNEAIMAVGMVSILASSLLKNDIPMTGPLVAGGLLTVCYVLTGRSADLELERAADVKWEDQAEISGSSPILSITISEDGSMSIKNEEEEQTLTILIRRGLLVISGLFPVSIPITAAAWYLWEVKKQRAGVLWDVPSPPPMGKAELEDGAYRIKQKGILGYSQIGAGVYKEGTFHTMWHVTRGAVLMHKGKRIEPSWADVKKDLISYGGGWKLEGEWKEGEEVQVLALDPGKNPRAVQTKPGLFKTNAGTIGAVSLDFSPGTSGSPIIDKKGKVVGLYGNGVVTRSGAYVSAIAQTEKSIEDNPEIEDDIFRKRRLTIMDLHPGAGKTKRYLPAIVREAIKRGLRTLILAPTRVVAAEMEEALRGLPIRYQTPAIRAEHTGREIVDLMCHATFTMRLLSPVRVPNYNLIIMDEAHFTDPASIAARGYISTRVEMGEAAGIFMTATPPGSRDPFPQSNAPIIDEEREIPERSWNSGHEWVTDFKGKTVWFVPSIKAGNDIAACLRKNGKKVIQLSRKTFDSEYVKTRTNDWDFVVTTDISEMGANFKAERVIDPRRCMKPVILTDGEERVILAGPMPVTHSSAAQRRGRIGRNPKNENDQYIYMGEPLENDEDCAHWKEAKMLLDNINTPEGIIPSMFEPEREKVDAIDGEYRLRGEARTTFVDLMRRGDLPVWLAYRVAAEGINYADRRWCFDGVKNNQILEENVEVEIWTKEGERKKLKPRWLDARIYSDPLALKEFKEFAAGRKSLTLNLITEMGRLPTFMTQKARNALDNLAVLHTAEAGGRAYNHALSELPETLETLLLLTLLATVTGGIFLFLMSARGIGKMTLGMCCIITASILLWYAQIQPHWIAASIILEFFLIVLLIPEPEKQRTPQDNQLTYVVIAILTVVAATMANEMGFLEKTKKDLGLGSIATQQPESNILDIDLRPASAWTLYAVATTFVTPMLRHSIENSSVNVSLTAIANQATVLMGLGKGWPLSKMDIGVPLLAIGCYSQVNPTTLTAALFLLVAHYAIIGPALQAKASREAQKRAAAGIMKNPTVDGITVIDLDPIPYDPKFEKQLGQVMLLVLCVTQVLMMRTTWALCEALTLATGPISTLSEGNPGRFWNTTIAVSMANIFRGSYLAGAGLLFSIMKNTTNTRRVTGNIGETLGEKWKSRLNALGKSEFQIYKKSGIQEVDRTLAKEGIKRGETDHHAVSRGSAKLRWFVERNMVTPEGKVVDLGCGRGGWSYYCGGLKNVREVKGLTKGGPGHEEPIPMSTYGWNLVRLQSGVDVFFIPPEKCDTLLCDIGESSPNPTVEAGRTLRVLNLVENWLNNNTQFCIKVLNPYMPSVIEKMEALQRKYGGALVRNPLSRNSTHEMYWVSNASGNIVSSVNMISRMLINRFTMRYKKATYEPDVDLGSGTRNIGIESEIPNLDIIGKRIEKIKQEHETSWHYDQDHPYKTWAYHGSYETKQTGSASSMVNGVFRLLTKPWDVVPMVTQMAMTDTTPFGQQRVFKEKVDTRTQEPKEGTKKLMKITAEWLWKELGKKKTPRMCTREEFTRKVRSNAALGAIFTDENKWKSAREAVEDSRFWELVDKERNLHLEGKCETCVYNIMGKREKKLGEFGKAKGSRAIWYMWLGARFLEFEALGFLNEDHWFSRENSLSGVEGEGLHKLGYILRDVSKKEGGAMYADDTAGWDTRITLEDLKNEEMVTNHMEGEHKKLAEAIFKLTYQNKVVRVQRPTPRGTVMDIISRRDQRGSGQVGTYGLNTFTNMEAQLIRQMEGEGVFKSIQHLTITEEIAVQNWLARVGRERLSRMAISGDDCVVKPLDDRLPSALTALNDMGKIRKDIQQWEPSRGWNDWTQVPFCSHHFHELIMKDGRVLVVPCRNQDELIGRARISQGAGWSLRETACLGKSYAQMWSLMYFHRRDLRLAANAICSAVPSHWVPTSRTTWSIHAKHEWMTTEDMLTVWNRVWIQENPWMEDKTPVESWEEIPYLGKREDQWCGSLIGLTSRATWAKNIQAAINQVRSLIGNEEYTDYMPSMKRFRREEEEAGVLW

On to `Nc1ccccc1Sc1ccc(C(=O)c2ccccc2C(=O)O)cc1[N+](=O)[O-]`, for which the inhibition is 17.6% (inactive).

As to `CC(=O)c1ccc(Sc2ccccc2)c([N+](=O)[O-])c1`, the inhibition is 3.06% (inactive).

In the case of `Cc1oc2c(c1C(=O)c1ccc(Cl)cc1)C(=O)C(=O)c1ccccc1-2`, the inhibition is 28% (inactive).

Turning to `O=C(c1ccccc1)c1coc2c1C(=O)c1ccccc1C2=O`, the inhibition was 6.1% (inactive).

Regarding `Cc1ccc(C(=O)c2c(C)oc3c2C(=O)C(=O)c2ccccc2-3)cc1`, the inhibition is 21.1% (inactive).

For the compound `COc1ccc(C(=O)c2c(C(F)(F)F)oc3c2C(=O)c2ccccc2C3=O)cc1`, the inhibition was 9.03% (inactive).

Turning to `COc1ccc(C(=O)c2coc(-c3ccccc3C(=O)O)c2C(=O)O)cc1`, the inhibition was 2.56% (inactive).

On to `Cc1ccc(C(=O)c2c[nH]cc2-c2ccccc2)cc1`, for which the inhibition was -3.21% (inactive).

As to `O=C1c2ccccc2C(=O)c2c1oc(C(F)(F)F)c2C(=O)c1ccccc1`, the inhibition was -2.07% (inactive).

As for `Cc1ccc(C(=O)c2coc3ccc(O)cc23)cc1`, the inhibition is 2.6% (inactive).

On to `CN1CCN(CCCNC(=O)Cn2ncc3c4ccccc4n(C)c3c2=O)CC1`, for which the inhibition is -0.7% (inactive).

For the compound `CCOc1ccc(C(=O)Nc2cccc(NC(=O)c3cccs3)c2)cc1[N+](=O)[O-]`, the inhibition is -6.19% (inactive).

Take `COc1cc(OC)cc(C(=O)NCCCNC(=O)c2cccnc2)c1`: the inhibition is -1.78% (inactive).

On to `Cc1nc(N2CCOCC2)[nH]c(=O)c1CCC(C)C`, for which the inhibition was -3.29% (inactive).

Turning to `CC(=C\C(=O)O)/C(=C\c1cccc2ccccc12)C(=O)O`, the inhibition is -1.16% (inactive).

In the case of `CCn1c(=S)sc2c(=O)n(-c3ccccc3)c(SCC(=O)NCc3ccco3)nc21`, the inhibition was 2.42% (inactive).

`CN1C[C@H]2CON(C)[C@H]2C[C@H]1c1cccc(-c2ccccc2)c1`: the inhibition is -6.62% (inactive). The inhibition under setting [1] was -3.38%.

As to `COc1ccc(-n2c(-c3ccc(Br)cc3)nc(=S)c3c2CCCC3)cc1`, the inhibition was -4.74% (inactive).

With `CC(C)CCNC(=O)c1ccc(-n2cnc3cccnc32)cc1`, the inhibition was -2.72% (inactive).

As for `COc1ccc2cc(CCNC(=O)CCc3ccccc3)c(=O)[nH]c2c1`, the inhibition is 0.89% (inactive).

In the case of `O=C(Nc1ncn[nH]1)c1ccc(S(=O)(=O)N2CCOCC2)cc1`, the inhibition was -3.52% (inactive).

On to `CC1(C)CC(=O)C(C(c2cccnc2)C2C(=O)CC(C)(C)CC2=O)C(=O)C1`, for which the inhibition was 12.3% (inactive). Moreover, the inhibition under setting [1] was -0.765%.

For `CC1(C)CC(=O)C(C(c2ccc(F)cc2)C2C(=O)CC(C)(C)CC2=O)C(=O)C1`, the inhibition is -0.73% (inactive).

As to `COC(=O)COc1ccc(NC(=O)C(c2ccccc2)c2ccccc2)cc1`, the inhibition was -6.79% (inactive).

Turning to `COc1ccc(C2=CC(=O)CC(C)(C)C2)cc1`, the inhibition is 2.79% (inactive).

With `COC(=O)c1ccc(C(C2C(=O)CC(C)(C)CC2=O)C2C(=O)CC(C)(C)CC2=O)cc1`, the inhibition was -3.89% (inactive).

As for `COc1cccc(C(C2C(=O)CC(C)(C)CC2=O)C2C(=O)CC(C)(C)CC2=O)c1`, the inhibition is 23.1% (inactive).
